Values without a mark were called inactive.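 Rule for the calls: active = AUC reduced over 20% with Padj below 0.05 in at least 2 of 3 replicates; inactive = otherwise.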
Assays:
Roseburia intestinalis = test: growth AUC relative to DMSO control (median of replicates) (fraction); higher = more growth (less inhibition), active = hit call of the paper; settings: 20 µM; 24 h
Procedure, shortened: (§1)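 OD600 was recorded every hour for 24 h in anaerobic monocultures of gut bacteria kept at 37 °C in mGAM, seeded at OD600 0.05 and given 20 µM compound in 1% DMSO. The area under each growth curve was scaled to the plate median of solvent-only wells, or to row and column medians for the industrial chemical plate. Before this step, the minimum OD was set to 0. Reported values are medians of three biological replicates run on separate days.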

Streptococcus salivarius = test: as above; settings: 20 µM; 24 h
Procedure, shortened: as §1

SMILES	growth AUC (Roseburia intestinalis)	growth AUC (Streptococcus salivarius)
NC(=O)Cc1cccc2ccccc12	1.05	1.05
Cc1[nH]n(C)c(=O)c1C(=O)c1ccc(C(F)(F)F)cc1S(C)(=O)=O	1.01	1.03
O=C(O)Cc1c[nH]c2ccccc12	1.1	1.01
COC(=O)c1ccc(C(=O)OC)cc1	0.997	0.951
CC(C)N(C(=O)C(=O)O)c1ccccc1	1.02	1.02
CCCN(CCOc1c(Cl)cc(Cl)cc1Cl)C(N)=O	0.939	0.972
CCCN(CCOc1c(Cl)cc(Cl)cc1Cl)C(=O)NC=O	0.979	0.993
CCc1cccc(C)c1N(C(=O)C(=O)O)C(C)COC (stereo not given)	0.982	1
COC(=O)C(C)Oc1ccc(Cl)cc1C (stereo not given)	1.04	0.988
CCCCC(CC)COC(=O)COc1cc(Cl)c(Cl)cc1Cl (stereo not given)	0.966	1
COc1cc(OC)nc(NC(=O)NS(=O)(=O)Nc2ccccc2C(=O)N(C)C)n1	0.981	0.99
O=C(O)c1ccc(Cl)cc1Cl	0.997	1
O=[N+](Nc1ccccc1)c1ccccc1	0.944	1.06
CCNc1nc(Cl)nc(N(CC)CC)n1	1.01	1.02
O=C=NC1CCC(CC2CCC(N=C=O)CC2)CC1 (stereo not given)	1.06	1.01
CCCCOCCOCCOCc1cc2c(cc1CCC)OCO2	1	1.03
COC(=O)c1ccccc1S(=O)(=O)NC(=O)n1nc(OCC(C)O)n(C)c1=O (stereo not given)	1.01	1
CC(C)N(C(=O)CS(=O)CC(=O)O)c1ccc(F)cc1 (stereo not given)	1.03	0.948
O=S(=O)(Cc1ccc(Cl)cc1)c1ccc(Cl)cc1	1.05	1.06
CN(C)C(=O)Nc1ccc(Cl)c(Cl)c1	1.03	1.01
Cc1ccc(C(C)NC(=O)[C@@H](NC(=O)OC(C)C)C(C)C)cc1 (stereo not given in full)	0.956	0.963
O=C(Nc1ccc(F)cc1-c1ccc(Cl)c(Cl)c1)c1cn[nH]c1C(F)F	0.892	0.945
O=C(NCc1ncc(C(F)(F)F)cc1Cl)c1c(Cl)cccc1Cl	0.968	0.967
CCCOC(=O)c1ccc(O)cc1	1	0.979

SMILES	growth AUC (Roseburia intestinalis)	growth AUC (Streptococcus salivarius)
O=[N+]([O-])c1ccc(Oc2c(Cl)cc(Cl)cc2Cl)cc1	1.02	1.03
CCCCCCCC(=O)Oc1c(Br)cc(C#N)cc1Br	0.935	0.937
C=CCc1ccc(OC)c(OC)c1	1.03	1.02
COC(=O)c1c(Cl)c(Cl)c(C(=O)OC)c(Cl)c1Cl	0.964	0.962
CCSC(=O)N(CC(C)C)CC(C)C	1.01	0.997
[S]	0.952	0.997
Cc1ccc(Cl)cc1	1	1.02
Cc1nn(C)c(F)c1C(=O)Nc1ccccc1C(C)CC(C)C (stereo not given)	0.963	1.02
O=C1NCC[n+]2ccccc21.[Br-]	0.992	0.987
CCOCCc1ccc(OCCNc2ncnc(CC)c2Cl)c(C)c1C	0.923	1
NC(Cn1cncn1)C(=O)O (stereo not given)	1	0.998
c1ccc2cc3ccccc3cc2c1	0.933	0.919
Cc1ccc2c(c1)[C@H](Nc1nc(N)nc(C(C)F)n1)[C@@H](C)C2 (stereo not given in full)	0.948	1.01
CCC([O-])=C1C(=O)CC(C(=O)[O-])CC1=O.[Ca+2] (stereo not given)	1.12	0.917
CCOC(=O)[C@@H](C)Oc1ccc(Oc2nc3ccc(Cl)cc3o2)cc1	0.975	1.05
CCCCCCCCSCCO	0.944	0.959
C#CC(C)N(C)C(=O)Nc1ccc(Cl)cc1 (stereo not given)	0.992	0.993
c1cc2ccc3ccc4ccc5cccc6c(c1)c2c3c4c56	1.02	1.02
COC(=O)C(C)Oc1cc(Cl)c(Cl)cc1Cl (stereo not given)	1.01	1.02
COCC(=O)N(c1c(C)cccc1C(=O)O)C(C)C(=O)O (stereo not given)	1.02	0.982
COC1CCC2(CC1)NC(=O)C(c1cc(C)ccc1C)C2O (stereo not given)	0.974	1.04
CC(C)(CO)C(O)(CCc1ccc(Cl)cc1)Cn1cncn1 (stereo not given)	0.935	0.987
C=CCc1ccc(O)c(OC)c1	0.937	0.975
CC(C)C1C2CCC1c1c(NC(=O)c3cn(C)nc3C(F)F)cccc12 (stereo not given)	0.861	0.927

SMILES	growth AUC (Roseburia intestinalis)	growth AUC (Streptococcus salivarius)
Oc1ccccc1O	1.1	0.987
CCOC(=O)C1CC(=O)C(=C(O)C2CC2)C(=O)C1 (stereo not given)	1	0.988
CCCCCC(C)OC(=O)COc1ccc(Cl)c2cccnc12 (stereo not given)	0.931	0.877
S=C([S-])NCCNC(=S)[S-].S=C([S-])NCCNC(=S)[S-].[Mn+2].[Zn+2]	0.999	1.03
CCNC(=O)[C@@H](C)OC(=O)Nc1ccccc1	1.14	1.02
COc1nc(C)nc(NC(=O)NS(=O)(=O)c2ccccc2OCCCl)n1	1	0.992
CCOC(=O)Cn1c(=O)sc2cccc(Cl)c21	0.968	0.961
CCOC(=O)C(C)Oc1ccc(Oc2cnc3cc(Cl)ccc3n2)cc1 (stereo not given)	1.02	1.05
CCOc1nc(F)cc2nc(S(=O)(=O)Nc3c(Cl)cccc3C(=O)OC)nn12	1.04	1.01
CC(CNC(=S)[S-])NC(=S)[S-].[Zn+2] (mixture of isomers)	0.979	0.988
Cc1[nH]oc(=O)c1N=Nc1ccccc1Cl	0.938	0.982
Br[C@@H]1CC[C@@H](Br)[C@@H](Br)CC[C@H](Br)[C@H](Br)CC[C@H]1Br	1.43	0.898
CCOCCOC(=O)C(C)Oc1ccc(Oc2ncc(C(F)(F)F)cc2Cl)cc1 (stereo not given)	0.953	0.959
Cl.NCCO/C=C/[C@H](N)C(=O)O	0.975	1.05
CC1(C)C(=O)Oc2ccc(OS(C)(=O)=O)cc21	1.02	1.02
CC1(C)C(C(=O)OC(C#N)c2cccc(Oc3ccccc3)c2)C1C(Br)C(Br)(Br)Br (stereo not given)	0.932	0.972
CS(=O)(=O)c1ccc(C(=O)C2C(=O)C(O)CC(O)C2=O)c(Cl)c1COCC(F)(F)F (stereo not given)	1.03	1.03
CCc1ccc(O)cc1	0.919	0.946
CSc1nc(NC2CC2)nc(NC(C)(C)C)n1	0.981	1
CSC(=O)c1cccc2nnsc12	0.953	0.968
CCCOc1nc2ccc(I)cc2c(=O)n1CCC	0.942	0.994
Cc1cc(C2CC2)nc(Nc2ccc(O)cc2)n1	1.01	1.01

Source: the supplement of paper PMC12669032
